This note sets out measurements from PubChem BioAssay (EPA / NIEHS).

Assay [1] is described as follows: BSK_hDFCGF_SRB: Viability Assessment in the BioMAP Diversity Plus: hDFCGF Assay (AID 2283061).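 Also: cells exposed to compound for 24 h before the read.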 The note with it: primary human foreskin fibroblasts. Summed up:
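Readout is SRB absorbance at 560 nm, reflecting total protein in parallel cultures of human foreskin fibroblasts harvested 24 h after chemical dosing. Activity was fitted bidirectionally relative to DMSO.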

Read-out in assay [2]: TIMP metallopeptidase inhibitor 1 (TIMP1), TIMP1 (gene 7076)
In words: BSK_hDFCGF_TIMP1: BioMAP Diversity Plus: hDFCGF Assay for TIMP metallopeptidase inhibitor 1 (TIMP1) Biomarker Activity (AID 2283062). The note with it: primary human foreskin fibroblasts; actives raise or lower the signal. Summed up:
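Human skin fibroblasts (primary), hDFCGF system; compound exposure 24 h; TIMP-1 by ELISA; bidirectional fit vs DMSO negative control; overt cytotoxicity by SRB in parallel wells.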

Read-out in assay [3]: Monokine induced gamma interferon (MIG), CXCL9 (gene 4283)
In words: BSK_hDFCGF_MIG: BioMAP Diversity Plus: hDFCGF Assay for Monokine induced gamma interferon (MIG) Biomarker Activity (AID 2283063). The conditions noted are these: primary human foreskin fibroblasts; actives raise or lower the signal. The procedure, abridged: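 Chemicals were added to primary human foreskin fibroblast cultures, which were sampled 24 h later. MIG levels were then quantified by ELISA and responses fitted in both directions relative to DMSO.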

Read-out in assay [4]: Matrix Metallopeptidase 1 (MMP1), MMP1 (gene 4312)
Put plainly: BSK_hDFCGF_MMP1: BioMAP Diversity Plus: hDFCGF Assay for Matrix Metallopeptidase 1 (MMP1) Biomarker Activity (AID 2283064). The note with it: primary human foreskin fibroblasts; actives raise or lower the signal. The procedure, abridged:
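MMP1 levels quantified by ELISA 24 h after dosing human dermal fibroblast cultures, with parallel SRB total-protein staining for overt cytotoxicity. Data fitted in both directions against DMSO baseline.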

Read-out in assay [5]: Vascular cell adhesion molecule 1 (VCAM1), VCAM1 (gene 7412)
In words: BSK_hDFCGF_VCAM1: BioMAP Diversity Plus: hDFCGF Assay for Vascular cell adhesion molecule 1 (VCAM1) Biomarker Activity (AID 2283065).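 As to AC50: VCAM-1 protein level quantified by ELISA after 24 h chemical exposure.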 The conditions noted are these: primary human foreskin fibroblasts; actives raise or lower the signal. Summed up:
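Human foreskin fibroblast primary cells, chemical exposure 24 h; VCAM-1 by ELISA; bidirectional fit, DMSO = negative control/baseline.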

Read-out in assay [6]: Plasminogen activator inhibitor-1 (PAI1), SERPINE1 (gene 5054)
In words: BSK_hDFCGF_PAI1: BioMAP Diversity Plus: hDFCGF Assay for Plasminogen activator inhibitor-1 (PAI1) Biomarker Activity (AID 2283066). The conditions noted are these: primary human foreskin fibroblasts; actives raise or lower the signal. Summed up:
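PAI-1 levels in human dermal foreskin fibroblasts were quantified by ELISA 24 h after dosing, with gain or loss analysed against DMSO. Overt cytotoxicity was checked by sulforhodamine B total-protein staining in parallel cultures.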

Read-out in assay [7]: Intercellular Adhesion Molecule 1 (ICAM1), ICAM1 (gene 3383)
Put plainly: BSK_KF3CT_ICAM1: BioMAP Diversity Plus: KF3CT Assay for Intercellular Adhesion Molecule 1 (ICAM1) Biomarker Activity (AID 2283067). The conditions noted are these: primary human keratinocytes with fibroblasts; actives raise or lower the signal. The procedure, abridged:
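ICAM-1 levels are measured by ELISA 24 h after dosing a primary human co-culture of keratinocytes and foreskin fibroblasts. Activity in either direction is fitted relative to DMSO vehicle.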

Read-out in assay [8]: Interferon-gamma inducible Protein 10 (IP10), CXCL10 (gene 3627)
In words: BSK_KF3CT_IP10: BioMAP Diversity Plus: KF3CT Assay for Interferon-gamma inducible Protein 10 (IP10) Biomarker Activity (AID 2283068). The note with it: primary human keratinocytes with fibroblasts; actives raise or lower the signal. The procedure, abridged:
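Signal is secreted/surface IP-10 by ELISA in a human primary skin co-culture of keratinocytes and foreskin fibroblasts, taken 24 h post-dosing; DMSO served as negative control.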

Assay [9] is described as follows: BSK_KF3CT_SRB: Viability Assessment in the BioMAP Diversity Plus: KF3CT Assay (AID 2283069).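 Also: read 24 h after compound addition.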 The note with it: primary human keratinocytes with fibroblasts. Summed up:
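Cytotoxicity was gauged by SRB staining (0.1% SRB, 10% TCA fixation, 560 nm) of parallel cultures at 24 h. The cells were primary human skin keratinocytes co-cultured with fibroblasts, and activity was fitted in both directions against DMSO.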

Read-out in assay [10]: Interleukin-1 alpha (IL1a), IL1A (gene 3552)
In words: BSK_KF3CT_IL1a: BioMAP Diversity Plus: KF3CT Assay for Interleukin-1 alpha (IL1a) Biomarker Activity (AID 2283070). The note with it: primary human keratinocytes with fibroblasts; actives raise or lower the signal. The procedure, abridged: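 IL-1a was detected by ELISA 24 h after chemical treatment of a co-culture of human skin keratinocytes and foreskin fibroblasts. Gain or loss of signal was fitted against the DMSO baseline.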

Read-out in assay [11]: TIMP metallopeptidase inhibitor 2 (TIMP2), TIMP2 (gene 7077)
In words: BSK_KF3CT_TIMP2: BioMAP Diversity Plus: KF3CT Assay for TIMP metallopeptidase inhibitor 2 (TIMP2) Biomarker Activity (AID 2283071). The conditions noted are these: primary human keratinocytes with fibroblasts; actives raise or lower the signal. Summed up:
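TIMP-2 measured by ELISA at 24 h in human keratinocyte/fibroblast primary co-cultures exposed to chemicals. Both increases and decreases were fitted against DMSO. Parallel cultures were stained with SRB for total protein as an overt-cytotoxicity check.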

Read-out in assay [12]: C-C motif chemokine 2 (Homo sapiens) (UniProt P13500)
Put plainly: BSK_KF3CT_MCP1: BioMAP Diversity Plus: KF3CT Assay for Monocyte Chemoattractant Protein 1 (MCP1/CCL2) Biomarker Activity (AID 2283073). The note with it: primary human keratinocytes with fibroblasts; actives raise or lower the signal. Summed up: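 ELISA readout of MCP-1 after 24 h chemical dosing of a human skin primary co-culture of keratinocytes and foreskin fibroblasts. Activity was fitted in both directions against DMSO.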

Read-out in assay [13]: Matrix Metallopeptidase 9 (MMP9), MMP9 (gene 4318)
Put plainly: BSK_KF3CT_MMP9: BioMAP Diversity Plus: KF3CT Assay for Matrix Metallopeptidase 9 (MMP9) Biomarker Activity (AID 2283074).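 As to AC50: MMP9 protein level quantified by ELISA in the co-culture.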 The note with it: primary human keratinocytes with fibroblasts; actives raise or lower the signal. Summed up: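 MMP-9 quantified by ELISA after 24 h chemical treatment of primary human skin keratinocyte/fibroblast co-cultures; gain or loss fitted against DMSO, with parallel SRB staining (0.1% SRB, 560 nm) for overt cytotoxicity.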

Read-out in assay [14]: urokinase plasminogen activator (uPA), PLAU (gene 5328)
Put plainly: BSK_KF3CT_uPA: BioMAP Diversity Plus: KF3CT Assay for urokinase plasminogen activator (uPA) Biomarker Activity (AID 2283075). The note with it: primary human keratinocytes with fibroblasts; actives raise or lower the signal. Summed up:
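ELISA read-out of uPA 24 h after dosing human skin keratinocytes co-cultured with foreskin fibroblasts. Signal change fitted both ways relative to DMSO; sulforhodamine B on parallel cultures marks overt cytotoxicity.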

Read-out in the next assay: CD40, CD40 (gene 958)
In words: BSK_LPS_CD40: BioMAP Diversity Plus: LPS Assay for CD40 Biomarker Activity (AID 2283076). The conditions noted are these: primary human HUVEC with PBMC; actives raise or lower the signal. The procedure, abridged:
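Cells were dosed, incubated 24 h, then assayed for CD40 by ELISA. Gain or loss of signal was analysed relative to DMSO controls. The culture paired human umbilical vein endothelium with peripheral blood mononuclear cells.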

Read-out in assay [15]: E-selectin (Homo sapiens) (UniProt P16581)
In words: BSK_LPS_Eselectin: BioMAP Diversity Plus: LPS Assay for Eselectin Biomarker Activity (AID 2283077). The note with it: primary human HUVEC with PBMC; actives raise or lower the signal. The procedure, abridged: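 Primary human vascular co-culture (endothelium plus PBMC) was dosed with chemical, then E-selectin quantified by ELISA at 24 h. Endpoint values derive from bidirectional curve fitting relative to DMSO.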

Read-out in assay [16]: Interleukin-8 (IL8), CXCL8 (gene 3576)
In words: BSK_LPS_IL8: BioMAP Diversity Plus: LPS Assay for Interleukin-8 (IL8) Biomarker Activity (AID 2283078). The conditions noted are these: primary human HUVEC with PBMC; actives raise or lower the signal. The procedure, abridged: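 Readout is IL-8 by ELISA, taken 24 h after compounds were added to LPS-stimulated endothelial/PBMC co-cultures. Both increases and decreases relative to DMSO control were scored through bidirectional fitting.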

Assay [17] is described as follows: BSK_LPS_SRB: Viability Assessment in the BioMAP Diversity Plus: LPS Assay (AID 2283079).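 Also: total protein by sulforhodamine B absorbance as a cytotoxicity measure; measured one day after compound addition; fitted in both directions against DMSO so loss or gain of signal counts.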 The conditions noted are these: primary human HUVEC with PBMC. Summed up:
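Readout is SRB absorbance at 560 nm (0.1% stain, TCA-fixed parallel cultures) as a total-protein cytotoxicity measure. Cells: primary human umbilical vein endothelium plus peripheral blood mononuclear cells, 24 h after chemical exposure; DMSO served as baseline.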

Read-out in assay [18]: Interleukin-1 alpha (IL1a), IL1A (gene 3552)
In words: BSK_LPS_IL1a: BioMAP Diversity Plus: LPS Assay for Interleukin-1 alpha (IL1a) Biomarker Activity (AID 2283080). The note with it: primary human HUVEC with PBMC; actives raise or lower the signal. The procedure, abridged:
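ELISA read-out of IL-1 alpha from a human primary vascular co-culture (endothelium plus PBMC) under LPS, sampled 24 hours post-dosing. Activity was fitted in both directions relative to DMSO controls.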

Read-out in assay [19]: Transforming growth factor beta 1 (TGFb1), TGFB1 (gene 7040)
In words: BSK_KF3CT_TGFb1: BioMAP Diversity Plus: KF3CT Assay for Transforming growth factor beta 1 (TGFb1) Biomarker Activity (AID 2283072). The note with it: primary human keratinocytes with fibroblasts; actives raise or lower the signal. Summed up: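 ELISA quantifies TGF-b1 at 24 h post-dose in a primary human skin co-culture of keratinocytes and fibroblasts, with gain or loss judged against DMSO. Parallel SRB total-protein staining flags overt cytotoxicity.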

Activity calls are given as the source filed them. The calls were made as follows: active = hit-call score of the fitted dose curve at least 0.9, where 1 is the maximum; inactive = score below 0.9.

Chain of E-selectin (Homo sapiens) (P16581 whole entry, looked up): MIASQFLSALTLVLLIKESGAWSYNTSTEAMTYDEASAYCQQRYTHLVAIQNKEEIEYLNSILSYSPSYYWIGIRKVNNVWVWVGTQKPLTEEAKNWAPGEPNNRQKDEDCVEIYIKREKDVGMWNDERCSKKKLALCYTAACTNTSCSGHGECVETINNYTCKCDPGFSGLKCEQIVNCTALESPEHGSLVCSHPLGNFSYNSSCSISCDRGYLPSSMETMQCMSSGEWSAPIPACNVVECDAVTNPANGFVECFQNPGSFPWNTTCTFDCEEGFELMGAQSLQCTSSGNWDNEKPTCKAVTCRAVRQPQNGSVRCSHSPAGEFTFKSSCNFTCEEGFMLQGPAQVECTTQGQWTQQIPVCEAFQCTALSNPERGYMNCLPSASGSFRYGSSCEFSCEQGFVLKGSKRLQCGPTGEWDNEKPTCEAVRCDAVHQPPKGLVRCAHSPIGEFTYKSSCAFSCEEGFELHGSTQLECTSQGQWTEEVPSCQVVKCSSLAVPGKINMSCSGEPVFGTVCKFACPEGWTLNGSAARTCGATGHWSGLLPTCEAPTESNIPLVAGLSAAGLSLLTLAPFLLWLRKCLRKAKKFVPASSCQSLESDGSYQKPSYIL

In general, AC50 refers to the concentration giving half of the maximal activity seen. In the case of `CCCCCCCCCCCCCCCCCC(=O)O`, the outcome in assay [1], in assay [2], in assay [3], in assay [4], in [5] and in assay [6] was inactive. The result in assay [7], in assay [8], in assay [9], in assay [10], in assay [11] and in [12] was inactive. Further, the outcome was “inactive” in [13]; “inactive” in [14]; “inactive” with CD40, CD40 (gene 958); “inactive” in assay [15]; “inactive” in [16]. Also, the half-maximal activity concentration (AC50) in assay [17] and in assay [18] was 20 µM (active) throughout.
Take `CCCCc1ccc2c(n1)[C@@H](c1ccc(OC)cc1C[C@H](C)C(=O)O)[C@H](C(=O)O)[C@H]2c1ccc2c(c1)OCO2`: the result in assay [1], in [2], in assay [3], in assay [4], in assay [5] and in assay [6] was inactive. Further, the outcome in assay [7], in assay [8], in assay [10], in assay [11], in assay [19] and in [12] was inactive. Further, the outcome in assay [13] was “inactive”; in [14], “inactive”; in the assay with CD40, CD40 (gene 958) it was “inactive”; in assay [15], “inactive”; in assay [16] it was “inactive”; in [17], “inactive”. Moreover, the result in [18] was inactive.
As for `Nc1ccccc1N`, the outcome in [1], in assay [2], in assay [3], in assay [4], in assay [7] and in [8] was inactive. The outcome in [9], in [10], in assay [11], in assay [19], in [12] and in assay [14] was inactive. The result in assay [15], in assay [16], in [17] and in assay [18] was inactive. The AC50 is 6.75 µM (active) in assay [5]; 20 µM (active) in assay [13]; 5.79 µM (active) with CD40, CD40 (gene 958).
With `Cc1ccc2ncccc2c1`, the result in assay [1], in [2], in assay [3], in assay [4], in assay [5] and in assay [6] was inactive. In addition, the outcome in [7], in assay [8], in assay [9], in assay [10], in assay [19] and in [12] was inactive. Moreover, the outcome in [13] was “inactive”; in [14] it was “inactive”; in the assay with CD40, CD40 (gene 958), “inactive”; in [15] it was “inactive”; in [16] it was “inactive”; in assay [17] it was “inactive”. The result in assay [18] was inactive.
